This note sets out measurements from publication PMC7862700, “An all-to-all approach to the identification of sequence-specific readers for epigenetic DNA modifications on cytosine”.

Common to all, as to assay: DAPPL (digital affinity profiling via proximity ligation, sequencing); 10 mM Tris-HCl pH 7.5, 50 mM NaCl, 1 mM DTT, 4% glycerol, room temperature, 30 min; GST-TFs on glutathione beads, 16-mer random dsDNA library, 0.1% formaldehyde crosslink after washing; high values mean tight binding
For one assay, the target named is T1, FEV (Homo sapiens, UniProt Q99581 1-238).
T1 sequence: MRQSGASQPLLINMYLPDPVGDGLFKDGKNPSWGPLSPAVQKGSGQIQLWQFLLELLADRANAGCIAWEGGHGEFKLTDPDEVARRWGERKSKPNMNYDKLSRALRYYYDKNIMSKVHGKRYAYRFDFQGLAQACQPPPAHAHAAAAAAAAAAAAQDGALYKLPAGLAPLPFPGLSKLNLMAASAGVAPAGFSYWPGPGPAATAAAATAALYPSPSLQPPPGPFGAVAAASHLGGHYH
The conditions noted are these: protein: recombinant; tags: N-terminal GST; dsDNA, one strand shown. The method, boiled down:
(§1)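 Binding signal is given per hexamer as its read frequency for a factor divided by its frequency in the tag-only sample. GST-fused human transcription factors were expressed in yeast, captured on glutathione beads, barcoded with DNA and pooled with that sample, then incubated with 200 nmole of a 16-mer random double-stranded DNA library in Tris/NaCl/DTT/glycerol buffer for 30 min at room temperature. The pools were then washed, crosslinked, proximity-ligated, amplified by PCR and sequenced on an Illumina NextSeq500.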

In the next assay the target is ETV5 (Homo sapiens, UniProt P41161 1-510). The conditions noted are these: protein: recombinant; tags: N-terminal GST; dsDNA, one strand shown. Put shortly:
as §1

Another assay deals with HSF1 (Homo sapiens, UniProt Q00613 1-529). The conditions noted are these: protein: recombinant; tags: N-terminal GST; chain copies: 3; dsDNA, one strand shown. Put shortly: as §1
Sequence of HSF1 (Q00613 whole entry): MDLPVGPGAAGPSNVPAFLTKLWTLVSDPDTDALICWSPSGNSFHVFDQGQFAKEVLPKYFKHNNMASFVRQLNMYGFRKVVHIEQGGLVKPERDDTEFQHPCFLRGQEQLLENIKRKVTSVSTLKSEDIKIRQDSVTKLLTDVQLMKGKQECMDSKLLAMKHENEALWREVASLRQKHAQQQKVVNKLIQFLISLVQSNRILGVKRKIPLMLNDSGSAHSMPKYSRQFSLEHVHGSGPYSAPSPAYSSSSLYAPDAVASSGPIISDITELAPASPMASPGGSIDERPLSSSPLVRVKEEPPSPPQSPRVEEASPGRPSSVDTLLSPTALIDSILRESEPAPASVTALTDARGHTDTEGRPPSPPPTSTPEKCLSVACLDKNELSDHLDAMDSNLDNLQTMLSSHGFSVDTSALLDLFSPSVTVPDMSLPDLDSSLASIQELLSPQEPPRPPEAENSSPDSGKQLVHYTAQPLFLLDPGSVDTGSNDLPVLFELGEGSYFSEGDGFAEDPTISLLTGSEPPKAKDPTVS
In the next assay the target is T2, SPIC (Homo sapiens, UniProt Q8N5J4 1-248).
T2 sequence: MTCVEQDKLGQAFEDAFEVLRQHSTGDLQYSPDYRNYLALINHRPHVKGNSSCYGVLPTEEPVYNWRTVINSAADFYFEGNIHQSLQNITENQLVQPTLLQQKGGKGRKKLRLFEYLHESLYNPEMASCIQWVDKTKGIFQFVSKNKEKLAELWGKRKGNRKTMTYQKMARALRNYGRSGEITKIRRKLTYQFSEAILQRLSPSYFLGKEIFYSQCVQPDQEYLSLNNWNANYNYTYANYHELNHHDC
The conditions noted are these: protein: recombinant; tags: N-terminal GST; dsDNA, one strand shown. The method, boiled down:
as §1

The next assay has as its target ELF4 (Homo sapiens, UniProt Q99607 1-663). The conditions noted are these: protein: recombinant; tags: N-terminal GST; dsDNA, one strand shown. Put shortly: as §1
The next assay concerns the target T3, ELK4 (Homo sapiens, UniProt P28324-2 1-405).
T3 sequence: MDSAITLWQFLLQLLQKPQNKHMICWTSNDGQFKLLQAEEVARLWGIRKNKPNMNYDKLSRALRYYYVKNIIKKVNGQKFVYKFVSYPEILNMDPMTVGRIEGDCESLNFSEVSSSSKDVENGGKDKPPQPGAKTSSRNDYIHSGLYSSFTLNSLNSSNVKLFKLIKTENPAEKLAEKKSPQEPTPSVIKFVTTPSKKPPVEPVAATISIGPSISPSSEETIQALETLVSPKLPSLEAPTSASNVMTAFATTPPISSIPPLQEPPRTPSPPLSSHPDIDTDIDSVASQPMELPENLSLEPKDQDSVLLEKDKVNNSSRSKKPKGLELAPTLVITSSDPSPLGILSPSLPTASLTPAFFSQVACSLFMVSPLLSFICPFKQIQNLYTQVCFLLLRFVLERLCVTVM
The conditions noted are these: protein: recombinant; tags: N-terminal GST; dsDNA, one strand shown. The method, boiled down:
as §1

The target of a further assay is T4, ETV2 (Homo sapiens, UniProt O00321 1-342).
T4 sequence: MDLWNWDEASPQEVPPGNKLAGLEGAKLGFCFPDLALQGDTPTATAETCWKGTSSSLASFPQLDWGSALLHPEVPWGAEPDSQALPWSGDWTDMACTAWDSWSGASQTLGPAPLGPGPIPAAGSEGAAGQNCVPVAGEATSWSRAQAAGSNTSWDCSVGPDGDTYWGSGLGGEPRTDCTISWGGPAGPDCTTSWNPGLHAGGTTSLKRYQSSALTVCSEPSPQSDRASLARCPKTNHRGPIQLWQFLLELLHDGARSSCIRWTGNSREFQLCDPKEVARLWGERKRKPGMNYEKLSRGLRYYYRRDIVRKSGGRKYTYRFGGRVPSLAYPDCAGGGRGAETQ
The conditions noted are these: protein: recombinant; tags: N-terminal GST; dsDNA, one strand shown. Put shortly: as §1

A further assay has as its target T5, ELF3 (Homo sapiens, UniProt P78545 1-371).
T5 sequence: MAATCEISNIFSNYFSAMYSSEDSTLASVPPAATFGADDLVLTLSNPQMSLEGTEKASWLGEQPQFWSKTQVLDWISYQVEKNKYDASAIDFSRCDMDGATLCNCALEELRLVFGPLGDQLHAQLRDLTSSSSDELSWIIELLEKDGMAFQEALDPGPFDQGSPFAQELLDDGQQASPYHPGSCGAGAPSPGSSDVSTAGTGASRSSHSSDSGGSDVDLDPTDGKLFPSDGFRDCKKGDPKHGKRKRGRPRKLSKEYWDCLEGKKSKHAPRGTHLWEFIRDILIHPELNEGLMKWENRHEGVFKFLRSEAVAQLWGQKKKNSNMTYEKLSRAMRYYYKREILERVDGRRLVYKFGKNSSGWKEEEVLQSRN
The conditions noted are these: protein: recombinant; tags: N-terminal GST; dsDNA, one strand shown. Put shortly:
as §1

For the next assay, the target named is CRX (Homo sapiens, UniProt O43186 1-299). The conditions noted are these: protein: recombinant; tags: N-terminal GST; dsDNA, one strand shown. The method, boiled down: as §1
Sequence of CRX (O43186 whole entry): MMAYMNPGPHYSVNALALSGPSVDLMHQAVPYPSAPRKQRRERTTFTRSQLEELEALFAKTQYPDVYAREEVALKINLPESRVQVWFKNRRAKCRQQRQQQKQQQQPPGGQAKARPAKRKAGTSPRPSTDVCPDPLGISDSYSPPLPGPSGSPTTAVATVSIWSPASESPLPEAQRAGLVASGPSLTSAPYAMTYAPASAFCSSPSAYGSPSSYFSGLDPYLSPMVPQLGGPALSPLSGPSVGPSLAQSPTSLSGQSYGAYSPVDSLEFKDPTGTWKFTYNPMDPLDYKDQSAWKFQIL
The target in a further assay is ETV1 (Homo sapiens, UniProt P50549 1-477). The conditions noted are these: protein: recombinant; tags: N-terminal GST; dsDNA, one strand shown. The method, boiled down:
as §1

The next assay has as its target T6, ERF (Homo sapiens, UniProt P50548 1-548).
T6 sequence: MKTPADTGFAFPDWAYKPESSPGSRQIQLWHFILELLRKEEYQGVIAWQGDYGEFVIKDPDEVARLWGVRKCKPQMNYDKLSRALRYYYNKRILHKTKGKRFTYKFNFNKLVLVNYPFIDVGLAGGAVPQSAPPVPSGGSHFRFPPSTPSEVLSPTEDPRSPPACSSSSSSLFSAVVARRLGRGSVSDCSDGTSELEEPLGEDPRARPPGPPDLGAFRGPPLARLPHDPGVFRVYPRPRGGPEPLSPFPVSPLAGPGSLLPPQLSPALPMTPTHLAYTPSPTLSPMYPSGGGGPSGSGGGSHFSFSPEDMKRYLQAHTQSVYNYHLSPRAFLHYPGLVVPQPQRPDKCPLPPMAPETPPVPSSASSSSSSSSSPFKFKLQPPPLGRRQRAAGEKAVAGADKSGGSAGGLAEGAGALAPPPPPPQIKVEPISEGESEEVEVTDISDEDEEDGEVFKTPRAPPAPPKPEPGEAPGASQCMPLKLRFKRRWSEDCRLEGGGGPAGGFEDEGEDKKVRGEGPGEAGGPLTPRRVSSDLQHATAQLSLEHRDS
The conditions noted are these: protein: recombinant; tags: N-terminal GST; dsDNA, one strand shown. The method, boiled down: as §1

Another assay has as its target T7, ETV3L (Homo sapiens, UniProt Q6ZN32 1-361).
T7 sequence: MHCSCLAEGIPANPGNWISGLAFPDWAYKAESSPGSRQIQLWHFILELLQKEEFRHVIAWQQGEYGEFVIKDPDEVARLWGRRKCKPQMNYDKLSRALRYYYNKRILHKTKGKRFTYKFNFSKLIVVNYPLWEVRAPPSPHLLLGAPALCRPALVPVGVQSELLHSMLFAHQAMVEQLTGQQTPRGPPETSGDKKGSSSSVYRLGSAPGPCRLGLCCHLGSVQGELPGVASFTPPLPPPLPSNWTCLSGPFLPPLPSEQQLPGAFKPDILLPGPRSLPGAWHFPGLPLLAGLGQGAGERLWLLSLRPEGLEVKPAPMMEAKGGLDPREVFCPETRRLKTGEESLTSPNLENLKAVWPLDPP
The conditions noted are these: protein: recombinant; tags: N-terminal GST; dsDNA, one strand shown. Put shortly:
as §1

The next assay concerns the target T8, ETS2 (Homo sapiens, UniProt P15036 1-469).
T8 sequence: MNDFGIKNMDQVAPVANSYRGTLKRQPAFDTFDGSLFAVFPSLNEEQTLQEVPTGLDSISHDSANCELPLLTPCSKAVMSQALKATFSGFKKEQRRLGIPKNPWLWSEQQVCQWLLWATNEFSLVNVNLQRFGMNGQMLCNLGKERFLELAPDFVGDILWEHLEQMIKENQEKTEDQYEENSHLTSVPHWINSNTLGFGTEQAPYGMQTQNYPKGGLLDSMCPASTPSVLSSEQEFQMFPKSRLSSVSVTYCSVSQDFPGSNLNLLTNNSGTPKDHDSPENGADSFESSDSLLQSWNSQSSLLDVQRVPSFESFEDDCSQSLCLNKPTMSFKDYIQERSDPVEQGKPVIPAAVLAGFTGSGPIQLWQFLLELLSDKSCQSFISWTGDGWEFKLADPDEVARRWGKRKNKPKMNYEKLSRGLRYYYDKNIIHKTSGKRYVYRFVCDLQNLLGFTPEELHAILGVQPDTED
The conditions noted are these: protein: recombinant; tags: N-terminal GST; dsDNA, one strand shown. Put shortly:
as §1

Another assay deals with T9, SPDEF (Homo sapiens, UniProt O95238 1-335).
T9 sequence: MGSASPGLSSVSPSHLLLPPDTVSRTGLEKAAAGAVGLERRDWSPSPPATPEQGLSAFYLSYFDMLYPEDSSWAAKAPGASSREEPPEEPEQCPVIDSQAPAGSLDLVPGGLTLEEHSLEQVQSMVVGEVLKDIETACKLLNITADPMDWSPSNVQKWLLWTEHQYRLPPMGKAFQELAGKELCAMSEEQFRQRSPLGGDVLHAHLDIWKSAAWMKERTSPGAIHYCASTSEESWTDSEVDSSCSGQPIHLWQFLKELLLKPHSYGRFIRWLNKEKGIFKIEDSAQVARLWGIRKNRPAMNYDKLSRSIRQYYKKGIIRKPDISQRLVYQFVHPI
The conditions noted are these: protein: recombinant; tags: N-terminal GST; dsDNA, one strand shown. Put shortly:
as §1

In another assay the target is T10, ETV7 (Homo sapiens, UniProt Q9Y603 1-341).
T10 sequence: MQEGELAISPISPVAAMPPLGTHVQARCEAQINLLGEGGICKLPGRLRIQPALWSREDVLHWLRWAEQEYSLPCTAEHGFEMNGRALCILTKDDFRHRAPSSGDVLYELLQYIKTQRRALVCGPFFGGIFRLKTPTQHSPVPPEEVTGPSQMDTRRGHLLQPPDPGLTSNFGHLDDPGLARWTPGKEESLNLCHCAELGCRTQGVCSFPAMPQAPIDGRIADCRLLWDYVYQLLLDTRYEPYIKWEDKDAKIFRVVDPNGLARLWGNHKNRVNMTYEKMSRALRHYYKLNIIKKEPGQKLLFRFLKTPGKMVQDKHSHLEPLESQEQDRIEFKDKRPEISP
The conditions noted are these: protein: recombinant; tags: N-terminal GST; dsDNA, one strand shown. The method, boiled down: as §1

The target in a further assay is T11, ELF5 (Homo sapiens, UniProt Q9UKW6-2 1-255).
T11 sequence: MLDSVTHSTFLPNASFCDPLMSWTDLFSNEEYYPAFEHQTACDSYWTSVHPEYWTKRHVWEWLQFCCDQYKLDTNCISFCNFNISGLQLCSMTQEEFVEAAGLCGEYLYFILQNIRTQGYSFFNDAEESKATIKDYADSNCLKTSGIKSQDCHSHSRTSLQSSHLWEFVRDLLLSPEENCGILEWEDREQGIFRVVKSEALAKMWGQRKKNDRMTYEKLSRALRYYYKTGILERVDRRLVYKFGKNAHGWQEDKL
The conditions noted are these: protein: recombinant; tags: N-terminal GST; dsDNA, one strand shown. Put shortly: as §1

The next assay addresses T12, ETV3 (Homo sapiens, UniProt P41162-2 1-143).
T12 sequence: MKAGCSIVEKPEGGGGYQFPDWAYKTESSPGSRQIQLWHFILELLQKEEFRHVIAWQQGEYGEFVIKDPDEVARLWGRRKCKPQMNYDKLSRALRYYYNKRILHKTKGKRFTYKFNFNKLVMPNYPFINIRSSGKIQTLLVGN
The conditions noted are these: protein: recombinant; tags: N-terminal GST; dsDNA, one strand shown. Put shortly: as §1

The target in the next assay is ETV6 (Homo sapiens, UniProt P41212 1-452). The conditions noted are these: protein: recombinant; tags: N-terminal GST; dsDNA, one strand shown. Put shortly: as §1
Sequence of ETV6 (P41212 whole entry): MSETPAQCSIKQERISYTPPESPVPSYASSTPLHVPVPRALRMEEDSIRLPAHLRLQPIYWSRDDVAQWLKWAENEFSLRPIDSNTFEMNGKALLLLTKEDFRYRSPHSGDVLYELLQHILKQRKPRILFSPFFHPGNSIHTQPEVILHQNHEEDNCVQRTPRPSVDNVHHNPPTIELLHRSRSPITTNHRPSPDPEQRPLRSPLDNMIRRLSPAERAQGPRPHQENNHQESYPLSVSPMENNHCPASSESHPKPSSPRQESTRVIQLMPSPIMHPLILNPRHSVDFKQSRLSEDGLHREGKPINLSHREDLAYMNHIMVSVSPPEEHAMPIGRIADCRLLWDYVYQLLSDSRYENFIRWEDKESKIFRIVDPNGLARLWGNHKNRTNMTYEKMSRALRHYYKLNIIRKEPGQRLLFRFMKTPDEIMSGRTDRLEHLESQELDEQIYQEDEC

Sequence of ETV5 (P41161 whole entry): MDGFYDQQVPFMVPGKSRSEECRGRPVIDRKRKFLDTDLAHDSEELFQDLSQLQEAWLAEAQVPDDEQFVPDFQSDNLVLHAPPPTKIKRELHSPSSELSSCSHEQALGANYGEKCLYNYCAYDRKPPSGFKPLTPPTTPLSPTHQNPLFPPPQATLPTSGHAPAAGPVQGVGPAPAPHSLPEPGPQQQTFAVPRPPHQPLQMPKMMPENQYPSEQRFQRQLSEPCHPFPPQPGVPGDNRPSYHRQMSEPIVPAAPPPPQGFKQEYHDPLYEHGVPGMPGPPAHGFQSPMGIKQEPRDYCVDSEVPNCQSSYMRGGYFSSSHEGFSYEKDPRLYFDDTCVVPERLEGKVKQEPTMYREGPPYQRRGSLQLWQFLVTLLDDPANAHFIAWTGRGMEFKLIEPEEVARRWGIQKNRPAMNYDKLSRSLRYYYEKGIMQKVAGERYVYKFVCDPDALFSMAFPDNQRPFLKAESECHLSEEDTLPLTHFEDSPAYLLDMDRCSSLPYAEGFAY
Sequence of ELF4 (Q99607 whole entry): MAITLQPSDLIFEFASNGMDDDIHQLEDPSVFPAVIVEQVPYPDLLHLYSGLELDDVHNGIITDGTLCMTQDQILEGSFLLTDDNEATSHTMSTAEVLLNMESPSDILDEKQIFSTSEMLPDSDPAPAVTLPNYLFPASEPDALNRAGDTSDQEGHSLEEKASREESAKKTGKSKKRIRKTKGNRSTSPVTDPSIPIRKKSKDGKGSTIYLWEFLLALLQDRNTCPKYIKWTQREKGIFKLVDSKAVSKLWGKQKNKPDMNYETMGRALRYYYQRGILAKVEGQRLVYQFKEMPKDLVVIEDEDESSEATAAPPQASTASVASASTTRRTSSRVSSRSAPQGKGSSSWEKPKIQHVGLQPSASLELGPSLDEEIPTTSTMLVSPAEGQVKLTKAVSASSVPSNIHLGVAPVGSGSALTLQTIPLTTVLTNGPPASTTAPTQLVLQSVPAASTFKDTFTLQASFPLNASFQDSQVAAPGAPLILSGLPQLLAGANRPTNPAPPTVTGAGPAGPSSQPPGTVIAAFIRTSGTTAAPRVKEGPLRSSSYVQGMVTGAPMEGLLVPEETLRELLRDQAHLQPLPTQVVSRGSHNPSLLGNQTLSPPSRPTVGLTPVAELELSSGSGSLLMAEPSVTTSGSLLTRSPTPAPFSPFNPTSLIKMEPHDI
Sequence of ETV1 (P50549 whole entry): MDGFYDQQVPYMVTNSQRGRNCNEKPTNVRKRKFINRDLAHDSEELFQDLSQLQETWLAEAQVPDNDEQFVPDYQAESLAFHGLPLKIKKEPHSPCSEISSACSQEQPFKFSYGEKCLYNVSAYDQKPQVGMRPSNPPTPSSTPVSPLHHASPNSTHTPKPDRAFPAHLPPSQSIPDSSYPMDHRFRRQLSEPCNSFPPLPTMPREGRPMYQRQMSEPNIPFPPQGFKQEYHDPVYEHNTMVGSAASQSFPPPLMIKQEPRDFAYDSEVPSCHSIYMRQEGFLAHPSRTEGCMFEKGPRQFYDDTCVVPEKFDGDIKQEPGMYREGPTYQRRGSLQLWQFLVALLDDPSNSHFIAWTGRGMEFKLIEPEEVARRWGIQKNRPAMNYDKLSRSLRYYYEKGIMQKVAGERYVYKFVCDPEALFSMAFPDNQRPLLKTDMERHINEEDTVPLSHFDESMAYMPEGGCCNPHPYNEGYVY

As for GTATTA, the binding signal was 1.09 fold enrichment (6-mer frequency, TF over GST control) with FEV; 1.14 fold enrichment (6-mer frequency, TF over GST control) in the assay with ETV5; 1.62 fold enrichment (6-mer frequency, TF over GST control) in the assay with HSF1; 1.04 fold enrichment (6-mer frequency, TF over GST control) in the assay with SPIC; 1.08 fold enrichment (6-mer frequency, TF over GST control) with ELF4; 1.14 fold enrichment (6-mer frequency, TF over GST control) with ELK4. The binding signal was 1.2 fold enrichment (6-mer frequency, TF over GST control) with ETV2; 1.09 fold enrichment (6-mer frequency, TF over GST control) in the assay with ELF3; 2.49 fold enrichment (6-mer frequency, TF over GST control) with CRX; 1.13 fold enrichment (6-mer frequency, TF over GST control) with ETV1; 1.24 fold enrichment (6-mer frequency, TF over GST control) with ERF; 1.04 fold enrichment (6-mer frequency, TF over GST control) with ETV3L. Besides, the binding signal was 1.07 fold enrichment (6-mer frequency, TF over GST control) with ETS2; 1.17 fold enrichment (6-mer frequency, TF over GST control) with SPDEF; 1.05 fold enrichment (6-mer frequency, TF over GST control) with ETV7; 1.02 fold enrichment (6-mer frequency, TF over GST control) with ELF5; 1.14 fold enrichment (6-mer frequency, TF over GST control) with ETV3; 1.16 fold enrichment (6-mer frequency, TF over GST control) with ETV6.
